{"source": "the supplement of paper PMC11732987", "about": "“Enantioselective OTUD7B fragment discovery through chemoproteomics screening and high-throughput optimisation” (Communications Chemistry, 2025)", "assay_in_all_cases": "log2 ratio of Biotin-Ahx-Ub-VS probe labelling (fragment/DMSO); higher = less target engagement (more negative = stronger competition), active = hit call of the paper (q ≤ 0.05, log2 ratio ≤ -1)", "settings_in_all_cases": "compound concentration: 200 uM; treatment time: 3 h", "key": {"ALG13": {"target": "T1, ALG13 (UniProt Q9NP73)", "T1 sequence (whole entry)": "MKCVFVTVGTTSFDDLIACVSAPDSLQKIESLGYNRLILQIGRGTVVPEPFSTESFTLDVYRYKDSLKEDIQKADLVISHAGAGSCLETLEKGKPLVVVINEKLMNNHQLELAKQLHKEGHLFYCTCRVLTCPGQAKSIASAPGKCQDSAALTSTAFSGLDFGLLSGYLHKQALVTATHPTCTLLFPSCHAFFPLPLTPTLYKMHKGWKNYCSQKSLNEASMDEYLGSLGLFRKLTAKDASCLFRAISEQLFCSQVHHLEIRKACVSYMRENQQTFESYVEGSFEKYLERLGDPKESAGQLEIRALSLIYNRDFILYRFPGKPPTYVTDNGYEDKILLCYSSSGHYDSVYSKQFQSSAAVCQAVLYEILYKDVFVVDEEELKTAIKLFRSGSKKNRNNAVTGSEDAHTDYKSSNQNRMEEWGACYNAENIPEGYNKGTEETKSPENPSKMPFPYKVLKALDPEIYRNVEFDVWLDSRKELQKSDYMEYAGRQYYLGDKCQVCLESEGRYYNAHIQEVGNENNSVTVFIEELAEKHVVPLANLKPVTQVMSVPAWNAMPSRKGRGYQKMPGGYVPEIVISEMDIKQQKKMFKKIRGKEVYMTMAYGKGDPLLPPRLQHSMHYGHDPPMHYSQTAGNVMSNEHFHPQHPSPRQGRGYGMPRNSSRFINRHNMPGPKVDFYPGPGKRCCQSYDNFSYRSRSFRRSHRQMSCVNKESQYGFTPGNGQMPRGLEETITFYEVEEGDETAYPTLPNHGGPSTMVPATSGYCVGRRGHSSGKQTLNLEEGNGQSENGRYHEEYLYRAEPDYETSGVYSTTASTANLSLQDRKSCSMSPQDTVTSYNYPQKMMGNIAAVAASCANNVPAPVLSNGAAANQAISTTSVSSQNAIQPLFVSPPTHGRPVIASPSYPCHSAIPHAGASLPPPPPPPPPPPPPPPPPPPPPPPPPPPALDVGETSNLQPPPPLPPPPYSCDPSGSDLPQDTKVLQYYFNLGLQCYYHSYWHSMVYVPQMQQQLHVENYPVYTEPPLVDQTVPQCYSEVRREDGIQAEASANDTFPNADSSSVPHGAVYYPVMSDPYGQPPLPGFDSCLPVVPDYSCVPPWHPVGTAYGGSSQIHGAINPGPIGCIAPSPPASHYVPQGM", "how_it_was_run": "(§1)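 HEK293T lysate (495 µg per sample, in Tris/CHAPS/IGEPAL buffer with protease inhibitors) was exposed in triplicate for 3 h to fragment at 200 µM or to vehicle, then to Biotin-Ahx-Ub-VS at 0.5 µM final for 1 h. Labelled DUBs were enriched on NeutrAvidin, digested with LysC and trypsin, and analysed by diaPASEF LC-MS/MS. Spectronaut label-free quantities were normalised to the global median, and values are average log2 ratios of fragment over vehicle from an unpaired t-test. Only proteins with ≥2 unique peptides were used.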"}, "ATXN3": {"target": "ATXN3 (UniProt P54252)", "sequence (P54252 whole entry)": "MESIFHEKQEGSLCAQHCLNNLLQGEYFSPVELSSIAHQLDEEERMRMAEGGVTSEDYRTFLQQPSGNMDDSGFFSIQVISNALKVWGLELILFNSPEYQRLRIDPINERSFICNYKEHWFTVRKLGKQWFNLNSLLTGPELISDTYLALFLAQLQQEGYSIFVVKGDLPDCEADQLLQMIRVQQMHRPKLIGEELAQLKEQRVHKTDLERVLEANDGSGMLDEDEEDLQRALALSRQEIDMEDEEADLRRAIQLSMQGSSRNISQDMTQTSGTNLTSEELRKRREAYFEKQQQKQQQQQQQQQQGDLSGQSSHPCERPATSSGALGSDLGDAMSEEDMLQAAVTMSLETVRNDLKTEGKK", "how_it_was_run": "as §1"}, "BAP1": {"target": "T2, BAP1 (UniProt Q92560)", "T2 sequence (whole entry)": "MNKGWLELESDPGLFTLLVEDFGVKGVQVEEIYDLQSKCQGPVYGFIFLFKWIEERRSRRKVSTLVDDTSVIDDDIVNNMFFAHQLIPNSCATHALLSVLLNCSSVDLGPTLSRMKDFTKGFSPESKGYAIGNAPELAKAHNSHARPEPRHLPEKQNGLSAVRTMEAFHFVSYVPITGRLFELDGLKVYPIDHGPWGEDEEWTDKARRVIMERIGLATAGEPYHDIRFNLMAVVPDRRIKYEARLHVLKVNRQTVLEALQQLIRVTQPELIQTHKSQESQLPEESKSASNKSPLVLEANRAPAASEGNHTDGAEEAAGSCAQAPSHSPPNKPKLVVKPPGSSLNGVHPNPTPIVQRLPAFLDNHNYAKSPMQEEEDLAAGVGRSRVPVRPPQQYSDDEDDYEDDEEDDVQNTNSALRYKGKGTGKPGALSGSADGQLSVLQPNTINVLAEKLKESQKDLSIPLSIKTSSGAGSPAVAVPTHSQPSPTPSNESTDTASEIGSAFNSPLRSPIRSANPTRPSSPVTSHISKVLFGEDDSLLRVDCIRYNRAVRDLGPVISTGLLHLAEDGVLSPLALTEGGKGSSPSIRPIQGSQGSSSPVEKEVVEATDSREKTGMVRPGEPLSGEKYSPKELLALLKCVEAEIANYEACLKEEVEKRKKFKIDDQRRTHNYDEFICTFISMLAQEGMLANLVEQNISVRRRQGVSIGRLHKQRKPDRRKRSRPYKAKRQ", "how_it_was_run": "as §1"}, "EIF3F": {"target": "EIF3F (UniProt O00303)", "sequence (O00303 whole entry)": "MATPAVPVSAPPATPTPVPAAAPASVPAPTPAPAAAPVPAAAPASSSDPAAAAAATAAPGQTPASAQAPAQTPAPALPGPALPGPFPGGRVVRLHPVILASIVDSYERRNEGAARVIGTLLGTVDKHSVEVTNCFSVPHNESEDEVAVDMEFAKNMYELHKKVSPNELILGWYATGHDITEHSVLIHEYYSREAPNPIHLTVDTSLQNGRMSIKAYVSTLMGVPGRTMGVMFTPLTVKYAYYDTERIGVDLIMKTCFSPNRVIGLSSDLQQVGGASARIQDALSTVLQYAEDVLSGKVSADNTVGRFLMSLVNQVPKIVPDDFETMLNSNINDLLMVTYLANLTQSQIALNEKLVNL", "how_it_was_run": "as §1"}, "EIF3H": {"target": "EIF3H (UniProt O15372)", "sequence (O15372 whole entry)": "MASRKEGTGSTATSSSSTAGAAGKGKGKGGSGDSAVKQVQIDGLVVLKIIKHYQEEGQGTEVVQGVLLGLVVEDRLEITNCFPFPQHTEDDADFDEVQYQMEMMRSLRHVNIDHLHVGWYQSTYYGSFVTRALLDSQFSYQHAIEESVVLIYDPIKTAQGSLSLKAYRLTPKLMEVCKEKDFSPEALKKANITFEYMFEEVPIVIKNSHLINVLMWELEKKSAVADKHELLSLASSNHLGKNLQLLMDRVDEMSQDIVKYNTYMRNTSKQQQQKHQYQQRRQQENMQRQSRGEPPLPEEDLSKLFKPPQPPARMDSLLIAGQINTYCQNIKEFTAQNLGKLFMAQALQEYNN", "how_it_was_run": "as §1"}, "FAM105A": {"target": "T3, FAM105A (UniProt Q9NUU6)", "T3 sequence (whole entry)": "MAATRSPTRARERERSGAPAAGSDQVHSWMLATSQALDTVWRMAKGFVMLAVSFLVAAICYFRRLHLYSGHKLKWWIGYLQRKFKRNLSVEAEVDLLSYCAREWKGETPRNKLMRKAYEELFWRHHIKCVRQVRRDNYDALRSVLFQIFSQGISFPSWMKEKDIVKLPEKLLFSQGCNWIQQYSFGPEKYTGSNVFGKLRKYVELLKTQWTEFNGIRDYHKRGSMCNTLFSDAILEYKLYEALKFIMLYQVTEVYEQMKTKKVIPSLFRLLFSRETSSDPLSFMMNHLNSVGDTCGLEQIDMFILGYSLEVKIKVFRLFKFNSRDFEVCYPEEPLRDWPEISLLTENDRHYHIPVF", "how_it_was_run": "as §1"}, "OTUB1": {"target": "OTUB1 (UniProt Q96FW1)", "sequence (Q96FW1 whole entry)": "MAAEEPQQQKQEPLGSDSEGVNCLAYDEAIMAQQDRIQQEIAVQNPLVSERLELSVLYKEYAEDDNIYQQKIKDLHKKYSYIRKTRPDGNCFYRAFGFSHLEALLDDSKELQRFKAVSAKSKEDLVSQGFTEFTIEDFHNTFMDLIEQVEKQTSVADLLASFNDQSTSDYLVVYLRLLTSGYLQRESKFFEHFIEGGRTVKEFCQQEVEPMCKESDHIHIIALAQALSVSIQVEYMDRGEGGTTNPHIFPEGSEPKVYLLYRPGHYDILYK", "how_it_was_run": "as §1"}, "OTUD4": {"target": "T4, OTUD4 (UniProt Q01804)", "T4 sequence (whole entry)": "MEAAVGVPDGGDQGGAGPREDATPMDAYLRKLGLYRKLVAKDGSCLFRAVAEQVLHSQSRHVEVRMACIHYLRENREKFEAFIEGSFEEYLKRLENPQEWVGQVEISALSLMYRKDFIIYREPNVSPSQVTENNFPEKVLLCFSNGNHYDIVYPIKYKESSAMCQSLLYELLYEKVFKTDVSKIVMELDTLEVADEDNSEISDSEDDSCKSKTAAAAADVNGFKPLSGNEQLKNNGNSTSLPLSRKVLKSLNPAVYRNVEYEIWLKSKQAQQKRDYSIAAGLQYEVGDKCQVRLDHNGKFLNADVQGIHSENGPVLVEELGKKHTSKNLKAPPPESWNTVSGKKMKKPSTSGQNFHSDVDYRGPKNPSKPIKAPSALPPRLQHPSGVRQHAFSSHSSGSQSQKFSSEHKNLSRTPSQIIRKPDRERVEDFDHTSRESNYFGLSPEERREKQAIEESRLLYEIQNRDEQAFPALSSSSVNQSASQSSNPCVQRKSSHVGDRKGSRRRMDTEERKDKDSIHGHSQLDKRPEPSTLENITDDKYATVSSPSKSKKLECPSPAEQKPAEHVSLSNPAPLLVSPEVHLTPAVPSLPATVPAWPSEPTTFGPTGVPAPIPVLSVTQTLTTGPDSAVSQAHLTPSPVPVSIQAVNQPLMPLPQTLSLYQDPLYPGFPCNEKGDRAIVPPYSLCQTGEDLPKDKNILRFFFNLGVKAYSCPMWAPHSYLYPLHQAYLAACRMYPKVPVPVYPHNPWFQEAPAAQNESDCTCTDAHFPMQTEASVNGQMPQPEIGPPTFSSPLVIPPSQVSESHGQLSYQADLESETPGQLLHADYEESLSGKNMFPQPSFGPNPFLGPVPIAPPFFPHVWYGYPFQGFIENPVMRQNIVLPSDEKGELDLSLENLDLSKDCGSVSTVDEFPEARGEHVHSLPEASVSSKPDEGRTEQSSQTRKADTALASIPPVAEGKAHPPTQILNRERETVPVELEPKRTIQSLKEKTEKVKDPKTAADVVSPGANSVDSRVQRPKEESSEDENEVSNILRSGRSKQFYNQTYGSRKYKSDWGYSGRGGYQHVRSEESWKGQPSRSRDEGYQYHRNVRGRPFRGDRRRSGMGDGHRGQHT", "how_it_was_run": "as §1"}, "OTUD5": {"target": "T5, OTUD5 (UniProt Q96G74)", "T5 sequence (whole entry)": "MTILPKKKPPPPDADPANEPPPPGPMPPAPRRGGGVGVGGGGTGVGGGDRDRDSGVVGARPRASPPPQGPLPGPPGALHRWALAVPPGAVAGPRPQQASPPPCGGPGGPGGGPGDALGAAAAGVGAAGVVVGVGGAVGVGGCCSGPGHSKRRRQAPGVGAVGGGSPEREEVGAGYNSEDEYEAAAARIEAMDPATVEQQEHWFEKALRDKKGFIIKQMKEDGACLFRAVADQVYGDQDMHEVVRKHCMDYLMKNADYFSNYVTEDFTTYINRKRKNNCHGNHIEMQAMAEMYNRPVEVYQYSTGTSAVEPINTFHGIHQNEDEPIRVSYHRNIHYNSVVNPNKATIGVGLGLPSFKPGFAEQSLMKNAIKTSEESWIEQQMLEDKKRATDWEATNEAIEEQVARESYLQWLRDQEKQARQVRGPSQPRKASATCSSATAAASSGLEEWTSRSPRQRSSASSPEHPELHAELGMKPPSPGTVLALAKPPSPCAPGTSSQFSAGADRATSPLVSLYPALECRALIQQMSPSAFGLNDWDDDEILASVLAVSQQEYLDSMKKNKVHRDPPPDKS", "how_it_was_run": "as §1"}}, "note": "Unmarked numbers belong to inactive results.", "data": [{"smiles": "Cc1ccn2cc(CNC(=O)CCl)nc2c1.Cl", "values": [{"measurement": "log2 ratio of Biotin-Ahx-Ub-VS probe labelling", "setting": "ALG13", "value": 0.193}, {"measurement": "log2 ratio of Biotin-Ahx-Ub-VS probe labelling", "setting": "ATXN3", "value": -0.103}, {"measurement": "log2 ratio of Biotin-Ahx-Ub-VS probe labelling", "setting": "BAP1", "value": "-1.14 (active)"}, {"measurement": "log2 ratio of Biotin-Ahx-Ub-VS probe labelling", "setting": "EIF3F", "value": -0.185}, {"measurement": "log2 ratio of Biotin-Ahx-Ub-VS probe labelling", "setting": "EIF3H", "value": 0.253}, {"measurement": "log2 ratio of Biotin-Ahx-Ub-VS probe labelling", "setting": "FAM105A", "value": 0.254}, {"measurement": "log2 ratio of Biotin-Ahx-Ub-VS probe labelling", "setting": "OTUB1", "value": 0.0771}, {"measurement": "log2 ratio of Biotin-Ahx-Ub-VS probe labelling", "setting": "OTUD4", "value": -0.505}, {"measurement": "log2 ratio of Biotin-Ahx-Ub-VS probe labelling", "setting": "OTUD5", "value": -0.214}]}]}
